Compounds with a hit are over-represented: about 1.1% of the library has one in this group of screens.
NR2F2 inh: blocks human COUP-TFII nuclear receptor | HEK293T NGFI-A luciferase reporter, luminescence | inhibition, % at 8.6 µM | 370,000 tested, 0.7% active | AID 686940;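 active means inhibition above a per-plate cutoff, mean inhibition of test wells between control levels plus 3 SD, cut at about 38% in these data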;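 further: cells cotransfected with COUP-TFII expression vector driving the NGFI-A reporter; 0% = median of COUP-TF2 test wells and 100% = reporter-only cells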
GalR3 antagonist: blocks the human galanin receptor 3 | O60755 | HEK293 GalR3-CNG cAMP membrane potential fluorescence; galR3 body fused to GalR1 C-terminus | inhibition, % at 3 µM | 360,000 tested, 0.44% active;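 active means inhibition above the screen-wide average plus 3 SD, cut at about 13% in these data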;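 further: forskolin and galanin both at EC90 stimulate the cells; cAMP rise reported by CNG channel membrane potential dye signal; 0% = forskolin plus galanin with DMSO and 100% = forskolin alone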
Target sequence (O60755 1-299 limits assumed): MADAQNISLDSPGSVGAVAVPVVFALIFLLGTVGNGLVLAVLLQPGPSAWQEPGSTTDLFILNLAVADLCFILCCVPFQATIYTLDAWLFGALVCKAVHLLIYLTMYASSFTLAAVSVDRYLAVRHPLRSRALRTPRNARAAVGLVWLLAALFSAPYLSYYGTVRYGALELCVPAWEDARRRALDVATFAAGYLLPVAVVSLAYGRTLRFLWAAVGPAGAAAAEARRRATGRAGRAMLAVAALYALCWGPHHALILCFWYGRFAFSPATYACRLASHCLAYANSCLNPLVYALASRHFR
LRH-1 inv ag: NR5A2 inverse agonism in reporter assay | O00482 | HEK293T StAR-luciferase reporter, LRH-1 transfected, 24 h | inhibition, % at 3.6 µM | 360,000 tested, 0.13% active | AID 602396;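 active means inhibition above the mean inhibition of all tested compounds plus 3 SD, cut at about 73% in these data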;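 further: 0% = DMSO wells and 100% = reporter-only cells lacking LRH-1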
NCOA1 inh: inhibits human SRC1 coactivator; HEK293 GAL4-SRC1 luciferase reporter, luminescence; inhibition, % at 3.6 µM; 360,000 tested, 0.12% active; AID 588354;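 active means inhibition above the campaign mean plus 3 SD, with each screening campaign given its own cutoff, cut at about 60% in these data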;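 further: 0% = DMSO treated cells and 100% = gossypol at 36 µM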
SRC3 inh: inhibitors of human steroid receptor coactivator 3 (SRC3) | HEK293 GAL4-SRC3 luciferase reporter, luminescence | Q9Y6Q9 | inhibition, % at 3.6 µM | 360,000 tested, 0.17% active;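 active means inhibition above a per-campaign cutoff, the mean of all compounds plus 3 SD, cut at about 60% in these data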;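 further: 0% = DMSO-treated cells and 100% = gossypol-treated cells at 36 µM; higher means less SRC3-driven luciferase light from the GAL4 reporter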
SRC2 inh: human SRC2 (NCOA2) inhibition | inhibition, % at 9 µM | HEK293 GAL4-SRC2 luciferase reporter, luminescence | 370,000 tested, 0.17% active | Q15596;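 active means inhibition above the mean inhibition of all tested compounds plus 3 SD, set per campaign, cut at about 52% in these data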;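 further: 0% = DMSO treated cells and 100% = cells given Gossypol at 36 µM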
VP16 Luc counter: inhibits VP16 reporter, flagging COUP-TFII antagonist hits | AID 687007 | HEK293 Gal4-VP16 luciferase reporter, luminescence | shares compounds with NR2F2 inh | 2,500 tested, 25% active | inhibition, % at 8.5 µM; in the data active means inhibition above about 13%
COUP-TFII conf: confirmation of human COUP-TFII (NR2F2) inhibitors; shares compounds with NR2F2 inh; HEK293 NGFI-A luciferase reporter, luminescence; inhibition, % at 8.5 µM; 2,500 tested, 45% active;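 active means mean inhibition over three repeats above a set limit taken from the earlier primary screen, cut at about 38% in these data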;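 further: 100% = cells given the luciferase reporter alone without the COUP-TF2 vector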
The depositor's hits bear a star; . = not tested or not shown.

SMILES	NR2F2 inh	GalR3 antagonist	LRH-1 inv ag	NCOA1 inh	SRC3 inh	SRC2 inh	VP16 Luc counter	COUP-TFII conf
COc1ccc(-c2nsc3c(N4CCCCC4)ncnc23)cc1	57*	3	40	54	43	33	3	63*
O=[N+]([O-])c1nn(-c2ccc3c(c2)OCCO3)n(O)c1=Nc1ccccc1	91*	-4	94*	76*	85*	84*	-105	35
O=C(NCc1cccnc1)C1CCC(c2ccc(Cl)cc2)CC1 (stereo unspecified)	41*	-6	26	15	18	11	-3	55*
COc1ccc2oc(C)c(C(=O)c3ccccc3)c2c1	7	5	-18	-8	12	-15	.	.
COc1ccc(/C=C/C(=O)C(C(N)=O)=C2SCCS2)cc1	-12	-1	-20	-31	-22	-11	.	.
Cc1nc(N2CCN(Cc3ccc4c(c3)OCO4)CC2)c2oc3ccccc3c2n1	83*	-12	21	-1	4	31	-5	9
O=S(=O)(/C=C/C=C/S(=O)(=O)c1ccccc1)c1ccccc1	51*	5	28	-191	-92	50	49*	72*
OCCN(CCO)CC(O)COc1ccc(C23CC4CC(CC(C4)C2)C3)cc1 (stereo unspecified)	87*	-5	40	42	55	73*	62*	72*
CCCCCc1ccc(OCCCC[n+]2ccc(C)cc2)c(CCCCC)c1	56*	6	42	-1	12	-17	21*	32
O=C(/C=C/c1cccs1)NC(=S)NNC(=O)c1ccccc1O	60*	0	88*	65*	80*	38	21*	63*
O=C(Nc1ccccn1)c1ccc(Cl)c(S(=O)(=O)N2CCc3ccccc32)c1	45*	-5	-27	2	-29	33	-3	22
N#Cc1c(NCc2ccccc2)ccnc1NCc1cccnc1	44*	-4	23	5	28	28	2	42*
N#CCC[C@H]1CC[C@]2(CCCN(C(=O)c3ccccc3)C2)O1	-3	.	.	.	.	19	.	.
C=CCN=C1NC(c2ccccc2)C(C(=O)OC)=C(C)N1C (stereo unspecified)	-10	-6	.	.	.	-7	.	.
CCOC(=O)C1=C(C)N(Cc2ccccc2)C(=O)NC1c1ccccc1OS(=O)(=O)c1ccccc1[N+](=O)[O-] (stereo unspecified)	47*	-6	38	20	14	12	1	34
C=CCOC(=O)N[C@H](c1ccc(-c2ccccc2)cc1)[C@H](C)/C=C/CC(=O)OC	15	.	.	.	.	-69	.	.
CCN(CC)C(=O)CC[C@H]1CC[C@]2(CCCN(C(=O)C(C)(C)C)C2)O1	-10	.	.	.	.	-22	.	.
CC(C)(C)c1ccc(-c2nnc3sc(-c4ccccn4)nn23)cc1	41*	3	-1	-5	-2	21	-23	52*
COc1ccc(Cc2noc(CN3CCN(Cc4cccc(Cl)c4)CC3)n2)cc1OC	19	-3	2	-201	-4	14	.	.
CC(=O)Nc1ccc(NC(=O)c2ccc(OCc3c(C)noc3C)cc2)cc1	5	-5	11	-2	-25	22	.	.
O=C1c2ccccc2C2Cc3nnccc3CN12 (stereo unspecified)	-1	3	.	.	.	-35	.	.
COc1ccc(CNC(=O)c2cccc3c(-c4cccc(C(N)=O)c4)coc23)cc1OC	86*	9	51	56	59	34	-1	73*
O=C(NC1CCC1)c1ccc(C#CC2CC2)c[n+]1[O-]	-30	.	.	.	.	-37	.	.
C[C@@H]1O[C@@H](n2c3ccc(Cl)cc3c3ccc4c5cc(Cl)ccc5[nH]c4c32)[C@H](O)[C@H](O)[C@H]1O	-20	.	.	.	.	-6	.	.
COc1ccc(N2CCN(CCCNC(=O)CCc3cccc(Cl)c3)CC2)cc1	26	.	.	.	.	8	.	.
COc1ccc(OC)c(C2=NOC(C(=O)NCC3CCCO3)C2)c1 (stereo unspecified)	.	.	25	-3	-1	.	.	.

Screens from PubChem.
